# Laboratory results published in PubChem BioAssay (NCI).
# About 83,000 compounds went through this panel and 20% of them were active in at least one assay; those are over-represented in the sample as a whole.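 Percent growth is the endpoint: 0 to 100 indicates growth inhibition (40 means 60% inhibition), 0 means no net growth, and negative values indicate cell death.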 A number with no mark means an inactive call. Calls of active or inactive are those of the source. Rule for the calls: active = growth percent below 10; inactive = the rest.
# Key:
# Assay in all cases: NCI-60 one-dose screen, 48 h (100 = growth as untreated, 0 = no growth, -100 = all killed)
# Details in all cases: 10 µM unless noted
# DU-145 prostate = system: DU-145 prostate
# K-562 leukemia = system: K-562 leukemia
# MALME-3M melanoma = system: MALME-3M melanoma
# MDA-MB-231 breast = system: MDA-MB-231 breast
# RXF 393 renal = system: RXF 393 renal
# SF-268 CNS = system: SF-268 CNS
# SF-295 CNS = system: SF-295 CNS
# SF-539 CNS = system: SF-539 CNS
# HCT-15 colon = system: HCT-15 colon
# HT29 colon = system: HT29 colon
# SNB-75 CNS = system: SNB-75 CNS
# SNB-19 CNS = system: SNB-19 CNS
# U251 CNS = system: U251 CNS
# PC-3 prostate = system: PC-3 prostate
# SK-MEL-5 melanoma = system: SK-MEL-5 melanoma
# UACC-62 melanoma = system: UACC-62 melanoma
# LOX IMVI melanoma = system: LOX IMVI melanoma
# SK-MEL-28 melanoma = system: SK-MEL-28 melanoma
# UACC-257 melanoma = system: UACC-257 melanoma
# M14 melanoma = system: M14 melanoma
Structure (SMILES),growth (DU-145 prostate),growth (K-562 leukemia),growth (MALME-3M melanoma),growth (MDA-MB-231 breast),growth (RXF 393 renal),growth (SF-268 CNS),growth (SF-295 CNS) [%],growth (SF-539 CNS),growth (HCT-15 colon),growth (HT29 colon),growth (SNB-75 CNS),growth (SNB-19 CNS),growth (U251 CNS),growth (PC-3 prostate),growth (SK-MEL-5 melanoma),growth (UACC-62 melanoma),growth (LOX IMVI melanoma),growth (SK-MEL-28 melanoma),growth (UACC-257 melanoma),growth (M14 melanoma)
CCCCCCCCCC(C)NC(=O)CCl (centres undefined),102%,97.3%,93.8%,93%,101%,95.1%,99.8,99.9%,89.6%,114%,69.8%,86.5%,82.1%,94.5%,97.5%,93.4%,47.9%,95.3%,–,–
Cc1ccc(C(=O)C(Br)C(Br)c2ccccc2)cc1 (centres undefined),85.9%,50.9%,88.3%,99.9%,79.3%,95.7%,97.9,100%,–,101%,82.9%,–,82.7%,108%,94.3%,94.7%,66.6%,101%,–,–
CSCc1ncc(-c2ccc(C(F)(F)F)cc2)c(NC2CCCCCC2)n1,71.4% [25 µM],29.3% [25 µM],68.8% [25 µM],56.2% [25 µM],75.4% [25 µM],75.5% [25 µM],–,93.8% [25 µM],64.9% [25 µM],64.9% [25 µM],71.6% [25 µM],73.1% [25 µM],68.5% [25 µM],-5.89% [25 µM] (active),78.6% [25 µM],70.2% [25 µM],82.7% [25 µM],95.6% [25 µM],74.1% [25 µM],67.4% [25 µM]
COC(=O)c1c[n+]([O-])ccc1OC,114%,71.1%,92.1%,99.4%,108%,116%,88.1,122%,–,107%,96.6%,101%,–,99.5%,99.7%,101%,104%,91.4%,–,104%
C=C[C@]1(C)C=C2C(=O)[C@@]3(O)OC[C@@]4(CCCC(C)(C)C43O)C2(O)C(O)C1 (some centres undefined),60.2%,17.1%,5.18% (active),98.3%,21.4%,83.8%,113,66.2%,12.9%,-68.6% (active),69.6%,99.3%,53.9%,55.2%,91.6%,86.3%,12.2%,47.2%,–,9.03% (active)
CN1NC(c2ccccc2)NN(C)C1=O,122%,89.3%,84.8%,108%,107%,102%,83.5,106%,96.6%,107%,77.8%,97.2%,–,88.6%,97.8%,91.6%,92.5%,107%,–,108%
CN(CCC#N)c1ccc(/C=C(\C#N)c2cccc(C(F)(F)F)c2)cc1,82.5%,21%,58.2%,58.8%,71.7%,81.7%,95.8,68%,39.9%,23.5%,–,79%,–,61.1%,57.8%,55.3%,63.2%,71.9%,–,55.9%
O=C(/C=C/c1ccc(Cl)cc1)c1ccc(Cl)cc1,101%,73.9%,91.8%,118%,96%,98.3%,–,104%,94.3%,70.2%,99%,102%,93.8%,96.8%,97.3%,90.4%,66.5%,99.9%,103%,100%
COC(=O)c1cc(Nc2ccc(O)c3c2C(=O)c2c([N+](=O)[O-])ccc(O)c2C3=O)cc(C(=O)OC)c1,-59.1% (active),72.9%,-51.1% (active),90.4%,51.9%,55.1%,–,84%,16.3%,36.5%,59.1%,76.9%,74.8%,70.9%,-49% (active),48.8%,59.5%,30.8%,12.1%,-66.5% (active)
CCC(C)(CC)c1ccc(O)c(C)c1,114%,114%,99.8%,106%,108%,109%,105,100%,101%,104%,86.2%,–,97.7%,98.9%,104%,109%,97%,110%,–,99.7%
CCN(CC)CCNc1ncnc2c1cnn2-c1ccc(Cl)cc1,94.5%,45%,88.9%,61.1%,–,81.7%,85.7,70%,34.8%,7.44% (active),74.4%,91.2%,75.5%,82%,–,-50.5% (active),60%,-40.4% (active),–,–
N=C(N)N=Nc1ccc(NN=C(N)N)c2ccccc12,113%,103%,146%,101%,142%,–,106,–,110%,99.3%,73.1%,51.7%,35.5%,87.8%,138%,102%,103%,113%,105%,75.9%
O=C1C=C(OCC=C(C(F)(F)F)C(F)(F)F)c2ccccc2C1=O,-15% (active),-15.5% (active),-34.8% (active),7.59% (active),-82.5% (active),0.611% (active),–,–,11%,6.37% (active),66.6%,61%,39.7%,-19% (active),33.5%,63.7%,-62.4% (active),-17.5% (active),45.8%,26%
NC(CSC(c1ccccc1)(c1ccccc1)c1ccccc1)C(=O)NCC(=O)O (centres undefined),111%,54.2%,52.9%,61.2%,22.6%,67.3%,–,21.3%,73.2%,101%,76.1%,85.7%,38.3%,81.9%,44.3%,62.5%,81.4%,63.3%,54.9%,–
C[C@]12CC[C@H]3[C@@H](CC[C@H]4C[C@@H](O)CC[C@@]43C)[C@@H]1CC(=O)C2,107%,94.1%,163%,112%,118%,97.9%,–,92.7%,100%,96.9%,98.2%,100%,97.6%,99.7%,111%,87.6%,102%,113%,104%,108%
O=C1C(Cl)=C(Nc2ccc(Nc3ccccc3)c(NC3=C(Cl)C(=O)c4ccccc4C3=O)c2)C(=O)c2ccccc21,104%,41.4%,39.4%,58.5%,74.3%,72.7%,–,42.5%,56.2%,66.4%,–,52.3%,33.5%,48%,90.9%,39.4%,63.3%,113%,79.8%,118%
COc1ccc(C(=O)c2no[n+]([O-])c2C(=O)c2ccc(OC)cc2)cc1,81.1%,-100% (active),-69.5% (active),57.4%,–,-38.5% (active),92.8,89.3%,20.1%,10.1%,–,97.7%,35.9%,-37.7% (active),85.5%,78.9%,-69.2% (active),109%,13.4%,–
